Pol eta inh-1: qHTS for Inhibitors of Polymerase Eta; DNA polymerase eta (Homo sapiens), Q9Y253; recombinant Pol eta, fluorescent DNA replication assay; Potency, µM (titrated, usually from 114 µM), for the others: top-dose activity change, negative = inhibition, actives largely listed as inhibitors; 390,000 tested, 1.2% active; AID 588591, 2011; further: potency means the concentration at half of the fitted maximal effect; on the % scale 0 is the no-effect control and ±100 the full control effect
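Pol eta at 10 nM preincubated with compounds 15 min at room temperature; reaction started with fluorescent substrate (50 nM final) and read kinetically at 0 and 10 min.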
FEN1 inhibitor: qHTS Assay for the Inhibitors of Human Flap endonuclease 1 (FEN1); 390,000 tested, 0.35% active; Recombinant FEN1 flap cleavage, fluorescence, 15 min; P39748; Potency, µM (titrated, usually from 114 µM), for inactives: at the top dose activity change, negative = inhibition, most hits filed as inhibitors; further: potency means the concentration at half of the fitted maximal effect; on the % scale 0 is the no-effect control and ±100 the full control effect; nearly all actives have a fitted effect of over 65% in size
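Recombinant FEN1 (10 nM) was preincubated with pin-transferred compounds for 15 min at room temperature, then flap DNA substrate (50 nM final) was added. Plates were read at 0 and 15 min, and normalized concentration–response data were fitted to a four-parameter Hill equation.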
Pol kappa inh-1: qHTS for Inhibitors of Polymerase Kappa; purified Pol kappa, fluorescent DNA synthesis assay, 10 min; DNA polymerase kappa (Homo sapiens), Q9UBT6; Potency, µM (series often up to 107 µM), for the others: at the top dose activity, negative = inhibition, actives largely listed as inhibitors; 400,000 tested, 0.53% active; further: potency means the concentration at half of the fitted maximal effect; on the % scale 0 is the no-effect control and ±100 the full control effect
Target sequence (Q9UBT6 whole entry, looked up): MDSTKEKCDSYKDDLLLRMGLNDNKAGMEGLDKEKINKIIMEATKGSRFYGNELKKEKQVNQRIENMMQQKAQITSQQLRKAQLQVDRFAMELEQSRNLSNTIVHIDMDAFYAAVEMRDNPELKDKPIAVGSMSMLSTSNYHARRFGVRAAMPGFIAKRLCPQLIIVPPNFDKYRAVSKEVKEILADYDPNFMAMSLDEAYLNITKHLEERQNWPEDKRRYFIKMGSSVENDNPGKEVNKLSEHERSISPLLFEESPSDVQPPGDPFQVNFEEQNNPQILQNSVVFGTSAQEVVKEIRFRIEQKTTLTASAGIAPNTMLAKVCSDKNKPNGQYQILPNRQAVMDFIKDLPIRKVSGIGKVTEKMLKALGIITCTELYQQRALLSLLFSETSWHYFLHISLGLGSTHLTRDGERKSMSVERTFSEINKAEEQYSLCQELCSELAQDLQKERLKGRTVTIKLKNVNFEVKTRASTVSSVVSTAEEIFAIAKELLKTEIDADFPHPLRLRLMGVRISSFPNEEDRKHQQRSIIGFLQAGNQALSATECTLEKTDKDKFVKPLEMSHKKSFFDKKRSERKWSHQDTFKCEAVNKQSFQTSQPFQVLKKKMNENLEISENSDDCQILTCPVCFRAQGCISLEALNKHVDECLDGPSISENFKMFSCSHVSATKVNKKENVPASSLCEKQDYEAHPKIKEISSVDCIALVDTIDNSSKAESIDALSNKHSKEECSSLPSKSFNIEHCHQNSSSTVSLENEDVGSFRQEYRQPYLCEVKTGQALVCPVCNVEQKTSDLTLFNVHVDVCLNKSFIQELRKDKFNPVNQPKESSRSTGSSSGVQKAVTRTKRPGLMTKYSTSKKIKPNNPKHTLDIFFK
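First, compounds were pin-transferred onto 10 nM Pol kappa. After 15 min at room temperature, substrate was added to 50 nM final. Fluorescence was then measured kinetically at 0 and 10 min.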
POLI inh: qHTS for Inhibitors of Polymerase Iota; 390,000 tested, 1% active; DNA polymerase iota (Homo sapiens), Q9UNA4; Potency, µM (doses to about 115 µM), inactives show top-dose activity, negative = inhibition, actives largely listed as inhibitors; Pol iota fluorescent replication assay, 10 min; further: potency means the concentration at half of the fitted maximal effect
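Pol iota at 10 nM preincubated 15 min with compounds at room temperature; reaction started with fluorescent substrate, 50 nM final. Fluorescence read kinetically at 0 and 10 min; buffer-only wells as negative control.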
WRN helicase inh: qHTS for Inhibitors of WRN Helicase | Bifunctional 3'-5' exonuclease/ATP-dependent helicase WRN (Homo sapiens), Q14191 | WRN helicase unwinding, fluorescent forked duplex, kinetic | Potency, µM (series often up to 114 µM), inactives show at the highest dose activity change, negative = inhibition, hits mostly inhibitors | 360,000 tested, 0.46% active | AID 651768, 2012; further: potency means the concentration at half of the fitted maximal effect; on the % scale 0 is the no-effect control and ±100 the full control effect; nearly all actives have a fitted effect of over 55% in size
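WRN at 20 nM final was preincubated with compound for 15 min at room temperature; reaction started with 100 nM forked duplex oligonucleotide carrying fluorophore and quencher plus 2 mM ATP (final). Unwinding followed kinetically by red fluorescence (ex 525/em 598 nm).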
Pol beta inh: qHTS Assay for Inhibitors of DNA Polymerase Beta. Potency, µM (top dose mostly 114 µM), inactives show at the top dose activity change, negative = inhibition, hits mostly inhibitors. Pol beta primer extension/strand displacement, fluorescence kinetic. 340,000 tested, 1.3% active; further: potency means the concentration at half of the fitted maximal effect; on the % scale 0 is the no-effect control and ±100 the full control effect
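Homogeneous kinetic assay of primer extension and strand displacement by 10 nM Pol beta, preincubated 15 min at room temperature with compound before 50 nM substrate (final) was added. Read at 0 and 10 min; four-parameter Hill fit.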
GALK inh confirm: Confirmation Assay for Inhibitors of Human Galactokinase (GALK); 150 tested, 70% active; Potency, µM (doses to about 115 µM), for inactives: top-dose activity, negative = inhibition, actives largely listed as inhibitors; shares compounds with Pol eta inh-1; AID 2015, 2009; purified GALK, Kinase-Glo ATP depletion luminescence
GALK redox cs: Confirmatory Assay for Inhibitors of Human Galactokinase (GALK): Phenol-HRP redox assay counterscreen; AID 2035, 2009; Potency, µM (series often up to 115 µM), for inactives: at the top dose activity change, negative = H2O2 signal, most hits filed as inhibitors; shares compounds with Pol eta inh-1; Phenol red-HRP H2O2 redox cycling, absorbance 600 nm; 150 tested, 40% active
HEK293 viability: Secondary Assay for Inhibitors of Human Galactokinase (GALK): HEK-293 Cell Viability Assay. AID 2547, 2010. HEK-293 viability, ATP luminescence (CellTiter-Glo), 24/48 h. Potency, µM (series often up to 46.1 µM), without a hit: at the top dose activity change, negative = cytotoxicity, usual class: inhibitors. 170 tested, 10% active. shares compounds with Pol eta inh-1; further: potency means the concentration at half of the fitted maximal effect; on the % scale 0 is the no-effect control and ±100 the full control effect
Pol kappa inh-2: qHTS for Inhibitors of Polymerase Kappa: Confirmatory Assay for Cherry-picked Compounds; shares compounds with Pol eta inh-1; purified Pol-kappa, fluorescent strand-displacement substrate; Potency, µM, actives largely listed as inhibitors; 920 tested, 76% active; further: potency means the concentration at half of the fitted maximal effect
Pol eta inh-2: qHTS for Inhibitors of Polymerase Eta: Confirmatory Assay for Cherry-picked Compounds; Potency, µM, most hits filed as inhibitors; Pol eta primer extension, TAMRA/BHQ fluorescence, 10 min; 2,600 tested, 64% active; shares compounds with Pol eta inh-1; further: potency means the concentration at half of the fitted maximal effect
Active calls of the source: *; u = inconclusive; x = no result shown; [ ] = another dose, or the depositor's remark. Most compounds without a hit are left out; they make up all but 2.4% or so of the library. The call rests on the fitted dose curve; in most records, active means well fitted curve in the direction sought with a large enough effect; inconclusive means small, poorly fitted or top-dose-only effect, or another doubt; inactive means no such curve, though single readings can be large; an effect the other way counts as inactive or inconclusive.

SMILES	Pol eta inh-1	FEN1 inhibitor	Pol kappa inh-1	POLI inh	WRN helicase inh	Pol beta inh	Pol eta inh-2	others
O=c1c(-c2ccc(F)c(F)c2)nc2cncnc2n1Cc1ccc(F)cc1	x	x	-1%[60.1 µM]	x	x	x	x
Cc1ccccc1-c1nc2c(c(SCc3cccc(Cl)c3)n1)Cc1c(CO)cnc(C)c1O2	-11%	-7%	-1%	3%	x	36%	x
COc1ccc2c(c1)Oc1nc(-c3ccc(C)cc3)nc(SCC(=O)Nc3cccc(C(=O)O)c3)c1C2	x	x	x	x	x	x	x	Pol kappa inh-2=30*
Nc1c(C(=O)NCc2ccco2)sc2nc3c(cc12)C(=O)CCC3	32µM*	u	u	u	u	32µM*	54*
Oc1cc2c(c(Cl)c1O)CCNC[C@H]2c1ccccc1	x	x	-13%[19.4 µM]	x	x	x	x
CNC(=O)c1c[nH]n2c(=O)c(Cc3ccccc3F)c(C)nc12	-7%	15%	-3%	-22%	-4%	u	x
O=C(O)/C=C/c1cnc2ccccc2n1	-14%	17%	-9%	24%	-5%	-5%	x
Cc1nc2ncnn2c(N2CCN(C(=O)Cc3cccs3)CC2)c1C	79µM*	-16%	u	u	u	20µM*	u
CCC1CN(C(=O)N2CCC(C(=O)NCCc3ccccc3Cl)CC2)c2cc(C)ccc2O1 (stereo not drawn)	-19%	10%	2%	8%	x	-12%	x
CC(=O)Nc1ccc(N2C(=O)c3cccc4c(O)ccc(c34)C2=O)cc1	32µM*	u	u	u	50µM*	u	u	Pol kappa inh-2=30*
COc1cccc2cc(C(=O)C3=C(O)C(=O)N(CCN4CCOCC4)C3c3cccc(Cl)c3)oc12 (stereo not drawn)	28µM*	-3%	-14%	-21%	-11%[11.6 µM]	3%	17*
Cc1ccccc1Cn1c(=O)n(CCCCC(=O)NCc2ccccc2Cl)c(=O)c2ccccc21	-3%	4%	-10%	43%	x	2%	x
O=c1cc(-c2ccccc2Cl)oc2c(NS(=O)(=O)c3cccc4nsnc34)ccc(O)c12	-3%	-10%	-7%	u	-1%	9%	x
Cc1cc(C)cc(OCc2cc(=O)n3c(-c4ccccc4)csc3n2)c1	u	-6%	u	u	x	13µM*	u	Pol kappa inh-2=u
O=C(O)c1cc(NS(=O)(=O)c2ccc(NCc3ccccc3)c([N+](=O)[O-])c2)cc(C(=O)O)c1	16µM*	9%	-24%	-11%	-9%[11.6 µM]	-20%	x	Pol kappa inh-2=u
O=C(N/N=C/c1ccc(-c2ccccc2[N+](=O)[O-])o1)c1cncc(Br)c1	-16%	-13%	-18%	58%	-35%	31%	x
Cn1nnnc1SCC1=C(C(=O)O)N2C(=O)C(NC(=O)C3CC3c3ccccc3)C2SC1 (stereo not drawn)	14µM*	14%	u	14µM*	u	32µM*	48*	Pol kappa inh-2=67*
N#Cc1cccc(NC(=O)N2CCCC3(CCN(C(=O)c4ccco4)CC3)C2)c1	x	x	-5%[60.1 µM]	x	x	x	x
Cc1cc(O)c2c(C)c(CC(=O)NCc3ccccc3Cl)c(=O)oc2c1	-15%	23%	2%	29%	x	-1%	x
O=C(O)CC(NCc1ccco1)C(=O)OCCc1ccccc1 (stereo not drawn)	-6%	1%	-13%	-4%	-8%	3%	x
Cc1ccn2c(=O)nc(SCC(=O)NC3CCCC3)nc2c1	22µM*	-5%	-4%	u	-4%[11.6 µM]	x	76*
Cc1cc(C)cc(OCCSc2nc(-c3ccc(C(C)(C)C)cc3)nc3cc(=O)[nH]n23)c1	u	-17%	-18%	-17%	x	22µM*	85*
COc1ccccc1Nc1c2c(nc3ccc(NC(=O)/C=C/c4cccc(OC)c4OC)cc13)CCCC2	7%	4%	u	-15%	x	-22%	x	Pol kappa inh-2=0.84*
CCN=c1scc(C)n1/N=C/c1cc(Br)c(O)c(Br)c1	u	11%	-24%	-3%	-5%[11.6 µM]	u	x
COc1cc(/C=C(\C#N)c2nc3ccc(C)cc3[nH]2)ccc1OCc1ccc(C)cc1	u	u	u	u	x	u	x	Pol kappa inh-2=u
SMILES	Pol eta inh-1	FEN1 inhibitor	Pol kappa inh-1	POLI inh	WRN helicase inh	Pol beta inh	Pol eta inh-2	others
Cc1cccc(Nc2ccccc2C(=O)OCC(=O)NCc2ccco2)c1C	79µM*	1%	-9%	u	-19%[57.1 µM]	1%	u
S=c1[nH]nc(-c2cc(-c3ccccc3)n[nH]2)n1/N=C/C(Br)=C/c1ccccc1	50µM*	u	-32%	22µM*	45µM*	13µM*	x	Pol kappa inh-2=67*
CC(=O)c1cc2c(cc1NC(=O)c1cnn(-c3ccc(C)cc3)c1-n1cccc1)OCO2	7%	0%	-10%	7%	x	1%	x
COc1cc2ccccc2cc1C(=O)NC(=S)Nc1cccc(C(=O)O)c1	45µM*	u	-19%	u	u	28µM*	u
Cc1noc(C)c1-c1ccc2ncnc(Nc3ccc(F)cc3)c2c1	x	x	-1%[60.1 µM]	x	x	x	x
Cn1cc(S(=O)(=O)N2CCCC2)cc1C(=O)O	22µM*	-4%	-24%	u	0%	x	x	Pol kappa inh-2=u
O=C(O)c1cccc(N/N=C/C2=C(Cl)c3cc(Cl)ccc3SC2)c1	50µM*	-10%	-19%	u	-17%	u	u	Pol kappa inh-2=u
COc1ccc(Cn2c(O)c(C=Nc3ccccc3C(=O)O)c3ccccc3c2=O)cc1	20µM*	u	-45%	u	u	u	67*

Screens as filed in PubChem.
